# High-throughput results deposited in PubChem BioAssay by Broad Institute.
# ID4 SMM: binds human ID4 protein on microarray; P47928; small molecule microarray, Flag-ID4 binding, fluorescence F/B; calls only; hit rate 1.2% among 31,000; call rule not given here;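 note: a binder raises fluorescence above local background on the spot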
# STK33 inh: inhibitors of human STK33 kinase; Q9BYT3; ADP-Glo luminescence, MBP substrate; inhibition, % at 12.5 µM; hit rate 0.44% among 27,000; in the data active = inhibition above about 20%; inconclusive = no clear call, values can overlap the other calls
# Target sequence (Q9BYT3 whole entry, looked up): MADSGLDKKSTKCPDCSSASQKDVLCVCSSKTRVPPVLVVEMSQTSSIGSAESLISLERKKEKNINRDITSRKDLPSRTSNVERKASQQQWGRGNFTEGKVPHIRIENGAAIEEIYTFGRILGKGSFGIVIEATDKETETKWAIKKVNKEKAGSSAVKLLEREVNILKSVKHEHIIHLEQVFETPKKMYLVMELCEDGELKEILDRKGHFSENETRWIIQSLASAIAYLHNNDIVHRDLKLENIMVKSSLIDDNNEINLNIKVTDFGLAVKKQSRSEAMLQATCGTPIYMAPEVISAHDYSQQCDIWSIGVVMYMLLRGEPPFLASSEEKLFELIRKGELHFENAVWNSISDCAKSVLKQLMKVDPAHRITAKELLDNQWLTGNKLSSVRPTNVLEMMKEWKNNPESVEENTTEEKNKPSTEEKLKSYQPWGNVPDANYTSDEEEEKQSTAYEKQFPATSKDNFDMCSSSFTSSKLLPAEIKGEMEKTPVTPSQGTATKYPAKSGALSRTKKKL
# p53 PUMA act: restores mutant p53 pathway signaling in SW480 cells. SW480 PUMA-promoter luciferase, p53 mutant reactivation. activation, % at 9.98 µM. hit rate 1.5% among 28,000. AID 624151; in the data active = activation above about 52%; inconclusive = no clear call, values can overlap the other calls
# Numbers stand for hits; . = inactive; ? = inconclusive; / = no result given; + = active, no number. Rows were chosen to be rich in hits. Some 2.1% of all compounds tested hit in one or more screens of this group.
SMILES,ID4 SMM,STK33 inh,p53 PUMA act
CC(=O)Nc1ccccc1C(=O)OCc1cccc(C(=O)c2ccccc2)c1,.,.,94
COc1cccc(S(=O)(=O)N(C)C[C@H]2Oc3ncc(-c4cccc(C(=O)N(C)C)c4)cc3C(=O)N([C@H](C)CO)C[C@@H]2C)c1,+,/,.
O=C(COc1ccccc1Cl)NCc1ccco1,.,.,.
C[C@H]1CN([C@@H](C)CO)C(=O)c2cc(-c3cccnc3)cnc2O[C@@H]1CN(C)C,+,/,/
Cc1cc(C)c(NC(=O)CN(c2ccc(Cl)cc2)S(C)(=O)=O)c(C)c1,.,.,.
COc1ccc(C(=O)n2nc(-c3ccc(Cl)cc3)nc2NCc2ccco2)cc1OC,.,.,80
O=C(O)c1ccc2c3c1cccc3c(=O)n1c3ccccc3nc21,/,69.8,/
O=C(Nc1ccccc1C(=O)NCCOc1ccccc1)c1ccccc1I,.,.,.
CN(C(=S)SCc1ccccc1)c1ccccc1,.,/,.
COc1ccccc1Nc1nc(N)nc(CSc2ncccn2)n1,.,.,85.7
NC(=NC(=O)c1cccc(Cn2cc(C(F)(F)F)ccc2=O)c1)c1ccc(Cl)cc1,/,.,/
CCCn1c2ccccc2c2nnc(SCCN3CCCCC3)nc21,+,.,.
Cc1cc(OCCCC(=O)Nc2sc3c(c2C#N)CCCC3)cc(C)c1Cl,.,.,.
COCCNc1ncnc2c1cnn2-c1cccc(C)c1,.,.,101
Cc1ccc2nc(-c3ccc(C)c(NC(=O)COc4ccc([N+](=O)[O-])cc4)c3)oc2c1,.,.,91
O=S(=O)(Nc1ncccn1)c1ccc(NC(=S)Nc2ccc(F)c(Cl)c2)cc1,.,.,.
C=C(CO)C(=O)O[C@H]1C[C@H]2C(=C)C[C@H](OC(=O)C(=C)CO)[C@H]3C(=C)C(=O)O[C@@H]3[C@H]2C1=C,/,.,/
O=C(NCc1ccco1)c1ccc(NC(=O)c2ccco2)cc1,.,.,.
CCN(CC(=O)Nc1ccccc1SC)S(=O)(=O)c1ccc2ccccc2c1,.,.,.
Cc1ccc(C(C)C)c(OCC(=O)Nc2ccc(C)cc2[N+](=O)[O-])c1,.,.,.
Cc1ccc(NC(=O)CSc2nnnn2C2CC3CCC2C3)cc1 (stereo not given),.,.,.
NCCCCCCNC(=O)[C@@H]1C[C@@H]2C(=O)N[C@@H](Cc3ccccc3)C(=O)N2[C@@H]1c1ccc(O)cc1,+,.,/
COC(=O)c1ccc(OCC(O)Cn2c(C)nc3ccccc32)cc1 (stereo not given),+,.,.
COc1ccc(C(=O)CSc2ncnc3sc4c(c23)CCCC4)cc1,.,.,.
Cc1ccc2oc(-c3cccc(NC(=O)COc4cccc(C)c4C)c3)nc2c1,.,.,.
SMILES,ID4 SMM,STK33 inh,p53 PUMA act
COc1ccc(C2C3CCc4ccccc4C3=NN2C(=O)c2cccs2)cc1 (stereo not given),/,.,/
CC(C)S(=O)(=O)NC[C@@H]1CCCN(Cc2cccc(OCCO)c2)C1,/,.,/
Cc1ccc(-c2cc(C(=O)NCc3ccco3)no2)cc1,.,.,73
Cc1ccc(NC(=O)CSc2nnc(-c3ccc(Br)cc3)o2)cc1Cl,.,.,.
O=C(CCC(=O)c1ccc(Oc2ccccc2)cc1)Nc1cccnc1,.,.,.
COc1ccc(C2CC(=O)Oc3cc(O)cc(O)c32)cc1 (stereo not given),.,.,.
CNC[C@H]1Oc2ccc(NS(C)(=O)=O)cc2CC(=O)N([C@H](C)CO)C[C@H]1C,.,.,.
C[C@H]1CN([C@@H](C)CO)C(=O)c2cc(-c3cccc(C(=O)N(C)C)c3)cnc2O[C@H]1CN(C)S(=O)(=O)c1cccc(F)c1,/,/,.
O=C(CSc1ccccc1C(=O)O)Nc1ccnc2ccccc12,.,.,.
COc1ccc(OC)c(Nc2ncnc3c2cnn3-c2ccccc2)c1,.,.,?
O=C(CSc1ncnc2sc(-c3ccccc3)cc12)NC1CCCCC1,.,.,.
O=C(COc1ccc([N+](=O)[O-])cc1)Nc1ccc2oc(-c3ccc(Br)cc3)nc2c1,.,.,.
COc1ccc(OC)c(NC(=O)Nc2cccc(Cn3cccn3)c2)c1,.,.,.
Fc1cccc(/C=N/N=C/c2cccc(F)c2)c1,.,/,88
CCOC(=O)c1c(NC(=O)CSc2nnc3ccc4ccccc4n23)sc(C)c1C,.,.,.
O=C1c2ccccc2C(=O)N1CCc1nc(-c2ccccn2)no1,.,.,.
O=C(CN1C(=O)c2ccccc2S1(=O)=O)Nc1cccc(O)c1,.,.,.
O=C(c1ccc([N+](=O)[O-])cc1)n1nc(-c2ccc(Cl)cc2)nc1NCc1ccco1,.,.,128
Cc1c(O)cc(O)c2c1OC(c1ccccc1)CC2=O (stereo not given),.,.,/
Cc1cc(C(=O)NCc2ccco2)no1,.,.,.
O=C(CSc1ncnc2sc3c(c12)CCC3)Nc1cccc(-c2nc3ccccc3s2)c1,.,.,80
Cc1cccc(NC(=O)CSc2nc(-c3ccccc3)c(-c3ccccc3)[nH]2)c1C,.,.,.
Cn1c(SCC(=O)Nc2cccc(C(F)(F)F)c2)nnc1-c1cc2cc(Cl)ccc2o1,.,.,.
CC(C)CNc1nc(SCC(N)=O)nc(N2CCOCC2)n1,.,.,.
C[C@@H]1CN([C@@H](C)CO)C(=O)c2cc(-c3cccnc3)cnc2O[C@@H]1CN(C)C,.,/,/
SMILES,ID4 SMM,STK33 inh,p53 PUMA act
O=C1Oc2cc(O)cc(O)c2[C@@H](c2ccc(O)cc2)[C@H]1[C@H]1C(=O)Oc2cc(O)cc(O)c2[C@H]1c1ccc(O)cc1,/,28.3,.
O=C(Nc1ccc(Cl)cc1Cl)NC(Cc1ccc(O)cc1)C(=O)O (stereo not given),+,.,.
COc1ccc(-c2nnc(SCC(=O)c3ccc(-c4ccccc4)cc3)o2)cc1OC,.,.,.
O=C(O)CCSc1nc(-c2ccccc2)c(-c2ccccc2)[nH]1,+,.,.
CCOC(=O)/C=C/c1ccccc1OC,.,/,/
COc1ccc(OC)c(NC(=O)COc2ccc(C(=O)Nc3cccc(C)c3C)cc2)c1,.,.,.
CCCc1cc(=O)[nH]c(SCC(=O)Nc2ccc3c(c2)OCCO3)n1,.,.,.
O=C(Nc1cccc(O)c1)c1cc(S(=O)(=O)N2CCOCC2)ccc1Cl,.,.,.
CCC(Oc1ccccc1)C(=O)Nc1cccc(NC(C)=O)c1 (stereo not given),.,.,.
O=C(Nc1ccc(Cl)cc1)Nc1ccccc1C(=O)NCc1ccco1,.,.,80
O=C(COc1ccc(Br)cc1)Nc1cccc(-c2nc3ccccc3o2)c1,.,.,73.6
Cc1cc(N(CC(=O)Nc2cccc(C)c2C)S(C)(=O)=O)ccc1Br,.,.,.
O=C(NCc1ccccn1)C(=O)Nc1ccc(Cl)c(Cl)c1,.,.,58
C(=NCc1ccco1)c1cn(-c2ccccc2)nc1-c1ccccc1,/,.,/
CS(=O)(=O)Nc1ccc(S(=O)(=O)NCC2CCCO2)cc1 (stereo not given),.,.,.
Cc1ccc(-c2cc(C(=O)NCc3ccccn3)no2)cc1,.,.,.
O=C(Nc1cccc(Cn2cccn2)c1)c1cc(-c2cccnc2)nc2ccc(Cl)cc12,.,.,.
CNc1ccccc1C(=O)OC1OC(C)C(O)C(O)C1O (stereo not given),+,.,.
CCOC(=O)C1CCCCN1Cc1ccco1 (stereo not given),.,.,.
O=C(CC(=O)c1ccccc1)c1ccccc1,.,.,96.6
